# PubChem BioAssay AID1159580 (chemical genetic matrix, 2015)
# The whole screen tested about 5,500 compounds, of which about 2,000 (36%) were called active. About 18% were inconclusive and are not listed. The list shows a part of the results. Unmarked numbers belong to inactive results. Cut-off read from the data, not from the text of the source: active = normalized growth mostly below about 0.91 (no sharp cut-off); inconclusive = no clear call, values can overlap the other calls; inactive = mostly above about 0.92.
# Assay: chemical genetic growth profiling, strain panel (AID 1159580);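 note: tested at 20 µM; growth read once vehicle control cultures reached saturation at 30 °C; 1 = growth at the plate median or of vehicle wells; lower values mean less growth of the strain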
# Conditions: S. cerevisiae deletion strains, growth OD
smiles,measurement,setting,value
O=C1OC2COC(=O)C2C=C1NC(=O)c1ccc(Cl)cc1 (centres undefined),normalized growth,"locus YAL013W, strain DEP1, stronger effect = lower value",0.914 (active)
same,normalized growth,"locus YBR229C, strain ROT2, stronger effect = lower value",0.372 (active)
same,normalized growth,"locus YCL061C, strain MRC1, stronger effect = lower value",0.125 (active)
same,normalized growth,"locus YDL101C, strain DUN1, stronger effect = lower value",0.154 (active)
same,normalized growth,"locus YDR150W, strain NUM1, stronger effect = lower value",0.939
same,normalized growth,"locus YEL061C, strain CIN8, stronger effect = lower value",0.882 (active)
same,normalized growth,"locus YGR078C, strain PAC10, stronger effect = lower value",0.438 (active)
same,normalized growth,"locus YHR030C, strain SLT2, stronger effect = lower value",0.38 (active)
same,normalized growth,"locus YHR087W, strain rtc3, stronger effect = lower value",0.225 (active)
same,normalized growth,"locus YJL187C, strain SWE1, stronger effect = lower value",0.381 (active)
same,normalized growth,"locus YJR043C, strain POL32, stronger effect = lower value",0.793 (active)
same,normalized growth,"locus YJR075W, strain HOC1, stronger effect = lower value",0.0733 (active)
same,normalized growth,"locus YKL190W, strain CNB1, stronger effect = lower value",0.913 (active)
same,normalized growth,"locus YLR039C, strain RIC1, stronger effect = lower value",0.422 (active)
same,normalized growth,"locus YLR058C, strain SHM2 (second series), stronger effect = lower value",0.506 (active)
same,normalized growth,"locus YLR085C, strain ARP6, stronger effect = lower value",0.836
same,normalized growth,"locus YLR262C, strain YPT6, stronger effect = lower value",0.436 (active)
same,normalized growth,"locus YML094W, strain GIM5, stronger effect = lower value",0.82 (active)
same,normalized growth,"locus YMR219W, strain ESC1, stronger effect = lower value",0.143 (active)
same,normalized growth,"locus YMR263W, strain SAP30, stronger effect = lower value",0.921
same,normalized growth,"locus YMR307W, strain GAS1, stronger effect = lower value",0.786
same,normalized growth,"locus YNL153C, strain GIM3, stronger effect = lower value",0.329 (active)
same,normalized growth,"locus YNL298W, strain CLA4 (second series), stronger effect = lower value",0.698 (active)
same,normalized growth,"locus YNL322C, strain KRE1, stronger effect = lower value",0.967
same,normalized growth,"locus YNR030W, strain Alg12, stronger effect = lower value",0.978
same,normalized growth,"locus YOL006C, strain TOP1, stronger effect = lower value",0.72 (active)
same,normalized growth,"locus YPL055C, strain LGE1, stronger effect = lower value",0.942
same,normalized growth,"locus YPL241C, strain CIN2, stronger effect = lower value",0.975
same,normalized growth,"locus YPR135W, strain CTF4, stronger effect = lower value",0.627 (active)
